# In all, about 420,000 compounds went through this assay and about 50,000 (12%) were called active. A call without a number means that no potency is given here. Inconclusive results (about 26%) are left out. The call rests on the fitted dose curve; in most records, active means well fitted inhibition curve with a large enough effect; inconclusive means small, poorly fitted or top-dose-only effect; inactive means flat fitted curve, though single readings scatter. Many of the other results were omitted from the sample, so actives are more common in it than they were.
# Test: qHTS for Inhibitors of human tyrosyl-DNA phosphodiesterase 1 (TDP1): qHTS in cells in presence of CPT; further: nearly all actives have a fitted effect of over 55% in size
# Conditions: chicken DT40 Tdp1-/-;hTDP1 cells + 20 nM CPT, ATP luminescence, 48 h; series mostly up to 46.2 µM
# Procedure, shortened: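 Cell growth measured by CellTiter-Glo luminescence after a minimum 48 h, 37 C compound exposure with 20 nM CPT in Tdp1-knockout DT40 cells stably expressing hTDP1, seeded 400/well; qHTS titration format.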
# Potency means the concentration at half of the fitted maximal effect.
row,SMILES,Potency
1,C[C@@H]1NC(=O)[C@@]2(C)[C@@H](c3ccccc3)[C@H]3COc4ccccc4[C@@H]3N2C1=O,inactive
2,CCOC(=O)c1cc(=O)c2ccc(OCc3ccccc3)cc2o1,inactive
3,Cc1cc(C(=O)N2CCN(c3ccccn3)CC2)c(C)o1,17.8 µM (active)
4,CCN(CC)CCCNC(=O)Cn1cnc2sc(C)c(S(=O)(=O)N3CCN(c4ncccn4)CC3)c2c1=O,inactive
5,O=C(Nc1ccc(C(=O)OCc2cc(=O)n3nc(C4CC4)sc3n2)cc1)c1ccc(F)cc1,inactive
6,O=C(c1cc(-c2ccc(O)cc2)on1)N1CCOCC1,inactive
7,CCOC(=O)n1c(SCC(=O)N(CC)CC)nc2ccccc21,inactive
8,CCC(=O)N1CCc2cc(Br)c(S(=O)(=O)NCCN3CCCCC3CC)cc21 (stereo unspecified),inactive
9,COc1cc(C(C(=O)NC2CCCC2)N(Cc2ccccc2)C(=O)c2snc(C(N)=O)c2N)ccc1O (stereo unspecified),inactive
10,O=C(c1ccc(Cl)c(S(=O)(=O)N2CCCCCC2)c1)N1CCN(c2ccc(O)cc2)CC1,18.4 µM (active)
11,CCOc1ccc(NC(=O)CCNC(=O)c2ccc(Br)cc2)cc1,inactive
12,CC(=O)Cn1cnc2c(cnn2-c2ccccc2)c1=O,inactive
13,O=c1c2ccccc2ncn1CCCCOc1ccccc1F,inactive
14,O=C(COC(=O)c1c2c(nc3ccccc13)CCCC2)c1ccc(Br)s1,8.2 µM (active)
15,Cc1ccc(NC(=O)c2sc3nc(N)c(C#N)cc3c2N)cc1,inactive
16,O=C(O)C(O)[C@@](O)(Cc1ccc(O)cc1)C(=O)O (stereo partly specified),inactive
17,CCOC(=O)c1sc(N)c(C#N)c1COC(=O)C1=COCCO1,inactive
18,COCCN1CCN(C(=O)c2sc3ncnc(NCC4CCCO4)c3c2C)CC1 (stereo unspecified),inactive
19,CCOc1ccccc1Nc1ccc2nonc2c1[N+](=O)[O-],inactive

row,SMILES,Potency
1,Cc1ccc(S(=O)(=O)N2CCN(C(=O)c3ccc(-n4cncn4)c([N+](=O)[O-])c3)CC2)cc1,inactive
2,O=S(=O)(c1ccccc1)c1nc(-c2ccc(Cl)cc2Cl)oc1N1CCCCC1,14.6 µM (active)
3,Cc1ccsc1C(C(=O)NC1CCCCC1)N(C(=O)Cc1cccs1)C1CC1 (stereo unspecified),20.6 µM (active)
4,CCn1cc(CN2CCC(C(=O)Nc3cccc(-c4cccc(Cl)c4)c3)CC2)c(C)n1,13 µM (active)
5,Cc1cccc(NS(=O)(=O)c2ccc([N+](=O)[O-])cc2)n1,inactive
6,COCCCNc1nc2c(-c3cccc(C(F)(F)F)c3)nnn2c2ccccc12,inactive
7,CCC(c1nc2ccccc2[nH]1)n1c(=O)c(-c2cccs2)nc2ccccc21 (stereo unspecified),18.4 µM (active)
8,Cc1ccccc1CSCCNC(=O)c1ccc(N(C)S(=O)(=O)c2ccccc2)cc1,18.4 µM (active)
9,COc1ccccc1NC(=O)C(CC(=O)O)Cc1cc(C)cc(C)c1 (stereo unspecified),inactive
10,Cc1ccc(-c2ccc(CN3C(C(C)C)C(=O)N(Cc4cn(CCC5OCCO5)nn4)CCS3(=O)=O)cc2)cc1 (stereo unspecified),16.4 µM (active)
11,Cc1ccc(S(=O)(=O)Nc2nc3ccccc3s2)cc1[N+](=O)[O-],inactive
12,O=C1N(c2ccccc2)C(=Nc2ccccc2)SC12CC2,inactive
13,N#Cc1ccccc1NC(=O)c1ccc2c(c1)OCO2,inactive
14,CC(=O)Nc1cccc(-c2nc3ccccc3s2)c1C,inactive
15,CC(O)c1nc2ccccc2n1Cc1ccc([N+](=O)[O-])cc1 (stereo unspecified),inactive
16,CC1CCN(S(=O)(=O)c2ccc3c(c2)n(C)c(=O)n3C)CC1,inactive
17,O=C(N/N=C\c1cc(Br)c(Br)o1)C1COc2ccccc2O1 (stereo unspecified),inactive
18,CCOC(=O)c1ccc(NC(=O)c2c(NCc3ccccc3)[nH]c(=O)[nH]c2=O)cc1,inactive
19,COc1ccc(-c2nc3cc(C)ccn3c2NC2CCCCC2)cc1SC1CCCCC1,29.6 µM (active)

row,SMILES,Potency
1,CCn1c(C(C)NC(=O)c2ccc(C)cc2)n[nH]c1=S (stereo unspecified),inactive
2,Cc1ccc(NC(=O)COC(=O)C2CC2)cc1S(=O)(=O)N1CCOCC1,inactive
3,O=C(COC(=O)c1ccc(N2CCCC2=O)cc1)c1ccc(OC(F)F)cc1,inactive
4,CN(C)S(=O)(=O)c1cccc(C(=O)Nc2cccnc2)c1,inactive
5,CCOc1cc(/C=C(\C#N)c2nc(-c3cccs3)c(NC(C)=O)s2)ccc1O,2.31 µM (active)
6,Cc1ccc(-c2csc(-c3cc(C)on3)n2)cc1,inactive
7,CC(=O)c1ccccc1OCc1ccc(C(=O)c2ccccc2)cc1,16.4 µM (active)
8,CSc1ccc(S(=O)(=O)N2CCC(C(=O)NCc3ccncc3)CC2)cc1,inactive
9,Cc1cc(C)c2nc(-c3cccnc3)cc(C(=O)Nc3ccc(S(=O)(=O)Nc4onc(C)c4C)cc3)c2c1,inactive
10,Cc1ccc(Cn2c(=O)n(CCCC(=O)NCc3ccccc3Cl)c(=O)c3ccccc32)cc1,inactive
11,Nc1nc(/C(=C/CC(=O)O)C(=O)N[C@@H]2C(=O)N3C(C(=O)O)=CCS[C@H]23)cs1,inactive
12,Cc1ccc(CNC(=O)C2CCCN2S(=O)(=O)c2ccc3c(c2)C(C)(C)C(=O)N3C)cc1 (stereo unspecified),inactive
13,CCOc1ccc(S(=O)(=O)N(CC(=O)O)c2ccccc2)cc1,inactive
14,O=S1(=O)C[C@@H](N2CCN(CCO)CC2)[C@H](COCc2ccccc2)N1,inactive
15,COc1ccc(-c2c(C)nn3c(N4CCC(C(=O)N5CCCCC5)CC4)cc(C)nc23)cc1OC,inactive
16,COc1ccc(CNC(=O)C2CCN(S(=O)(=O)c3ccc(SC)cc3)CC2)cc1,inactive
17,C=CCNC(=S)N/N=C/c1ccc(C)s1,4.61 µM (active)
18,COC(=O)c1ccc(NC(=O)CSc2nncn2-c2cccnc2)cc1,inactive
